Screening data (PubChem)
EBV gp42 inh – Epstein-Barr virus gp42 inhibitors, primary screen, biochemical, uHTS, fluorescence polarization; Glycoprotein 42 (Epstein-Barr virus (strain AG876)), Q1HVG2; Fluorescence polarization binding assay, mP read-out; inhibition, % (tested at 21.74 µM); 220,000 compounds, 0.42% hits; in the data active = inhibition above about 50%
E coli Lon inh – inhibitors of E. coli Lon protease, primary screen, biochemical, fluorescence polarization | purified E. coli Lon protease | 360,000 compounds, 0.42% hits | inhibition, % at 7.94 µM; in the data active = inhibition above about 13%, passing the limit was not always enough;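 also: 0% = enzyme with probe and DMSO and 100% = no enzyme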
Target sequence (P0A9M0 whole entry, looked up): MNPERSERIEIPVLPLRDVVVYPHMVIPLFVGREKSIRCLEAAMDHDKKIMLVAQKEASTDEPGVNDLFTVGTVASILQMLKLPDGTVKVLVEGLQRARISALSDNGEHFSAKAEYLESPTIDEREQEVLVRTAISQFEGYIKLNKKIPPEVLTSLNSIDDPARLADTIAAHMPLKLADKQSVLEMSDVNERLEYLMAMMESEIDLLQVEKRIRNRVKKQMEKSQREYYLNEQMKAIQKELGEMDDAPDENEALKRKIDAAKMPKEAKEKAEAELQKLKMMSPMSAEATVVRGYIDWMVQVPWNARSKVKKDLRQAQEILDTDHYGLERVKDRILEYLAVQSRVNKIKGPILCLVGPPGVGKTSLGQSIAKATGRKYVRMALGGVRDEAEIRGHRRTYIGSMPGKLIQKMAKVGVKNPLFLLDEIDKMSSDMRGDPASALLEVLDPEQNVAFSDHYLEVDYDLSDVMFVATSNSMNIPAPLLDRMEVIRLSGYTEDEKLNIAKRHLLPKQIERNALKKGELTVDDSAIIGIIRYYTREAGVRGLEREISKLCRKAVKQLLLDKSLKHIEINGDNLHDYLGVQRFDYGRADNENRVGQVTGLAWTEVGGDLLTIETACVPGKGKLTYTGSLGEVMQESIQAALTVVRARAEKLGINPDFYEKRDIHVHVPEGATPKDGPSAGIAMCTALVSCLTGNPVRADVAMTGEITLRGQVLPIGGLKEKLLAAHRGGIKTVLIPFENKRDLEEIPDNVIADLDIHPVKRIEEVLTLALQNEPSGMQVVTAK
GLD-1 TGE inh – GLD-1/TGE RNA complex disruptors, primary screen, biochemical, fluorescence polarization; inhibition, % at 5.96 µM; AID 2280, 2010; purified GLD-1 + fluorescein TGE RNA; 320,000 compounds, 0.44% hits; Female germline-specific tumor suppressor gld-1 (Caenorhabditis elegans), Q17339;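 active = percent inhibition above a per-plate cutoff, the plate mean of test compounds plus 3 SD, cut at about 30% in these data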;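 also: 0% = DMSO wells with GLD-1 and probe and 100% = wells lacking GLD-1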
Bcl-xL primary – inhibitors of human Bcl-xL, primary screen, biochemical, fluorescence polarization, HTS; 320,000 compounds, 0.7% hits; GST-Bcl-xL / FITC-Bim BH3 peptide fluorescence polarization; Bcl-2-like protein 1 (Homo sapiens), Q07817; inhibition, % at 10.9 µM;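 active = inhibition above the mean of all tested compounds plus 3 SD, cutoff set per campaign, cut at about 30% in these data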;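 also: 0% = DMSO wells and 100% = unlabeled Bim-BH3 peptide competitor; inhibitors lower millipolarization by displacing the labeled peptide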
MEX-5 binding – MEX-5 zinc finger RNA-binding disruptors – biochemical, C. elegans, fluorescence polarization, MLPCN library, primary screen; MEX-5/FITC-TCR2 RNA binding; hits give low values; activity score (negative = inhibition of binding), % at 10 µM; Zinc finger protein mex-5 (Caenorhabditis elegans), Q9XUB2; AID 1832, 2009; 300,000 compounds, 0.38% hits;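 active = inhibition past about -25% in most replicates, and total fluorescence under double the plate's negative control median, limit read from the data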;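 also: 0% = DMSO and -100% = 5 µM competing unlabeled TCR2 RNA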
MCL1 BIM primary – inhibitors of MCL1 binding to BIM-BH3, primary screen, biochemical, fluorescence polarization | Induced myeloid leukemia cell differentiation protein Mcl-1 (Homo sapiens), Q07820 | GST-MCL1 / FITC-Bim-BH3 fluorescence polarization | inhibition, % at 10.9 µM | 320,000 compounds, 0.68% hits | AID 2057, 2009;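 active = inhibition above the mean inhibition of all tested compounds plus 3 SD, set per campaign, cut at about 40% in these data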;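 also: 0% = DMSO wells and 100% = unlabeled Bim-BH3 peptide control; higher means more loss of mP so more displacement of Bim peptide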
The depositor's hits bear a star; . = not tested or not shown. Only some compounds are listed: those with a hit (about 1.5% of all), similar ones and a draw of the others.

SMILES	EBV gp42 inh	E coli Lon inh	GLD-1 TGE inh	Bcl-xL primary	MEX-5 binding	MCL1 BIM primary
COc1ccccc1N1N=C(c2ccc([N+](=O)[O-])cc2)CC1c1ccccc1 (centres undefined)	.	-91	-2	56*	2	38
CNC(=O)Nc1nnc(C(C)(C)C)s1	-6	-2	-2	0	5	-9
O=C(Cn1c(=O)n(Cc2ccco2)c(=O)c2c3c(sc21)CCCC3)Nc1ccccc1	7	4	-3	-1	2	-4
COCCN=c1scc(-c2ccco2)n1/N=C/c1ccc(O)c(O)c1O	74*	18	-15	-15	.	11
O=S(=O)(NCC(O)c1ccccc1)c1cc(Cl)sc1Cl (centres undefined)	.	-4	2	3	-2	7
CCOc1cc2c(cc1/C=C(/C#N)c1ccc(C(=O)O)cc1)OCO2	-14	4	-4	6	-32*	12
O=C(NNC(=O)c1ccccc1O)c1ccc(S(=O)(=O)Nc2ccccc2F)cc1	.	-9	8	2	-26*	6
CC12CCC(=O)N1C(C(=O)OCC(=O)Nc1sccc1C#N)CS2 (centres undefined)	2	0	22	40*	-13	35
O=C(Nc1nc2c(s1)CN(Cc1ccccc1)CC2)c1cccc(S(=O)(=O)N2CCc3ccccc32)c1	111*	-113	29	55*	-22	61*
Cc1ccc(/C=C2\Oc3c(ccc(O)c3CN3CCN(CCO)CC3)C2=O)cc1	-2	-50	-2	48*	-32*	37
C=CCNC(=O)c1cccc2c1C(=O)c1ccc(N3CCCC3)cc1S2(=O)=O	.	-35	43*	.	.	.
Cc1cc(C)c(S(=O)(=O)Nc2cc(C)on2)c(C)c1	.	-10	6	6	0	0
COc1ccccc1N1CCN(C(=O)c2ccc3c(=O)n(Cc4ccc5c(c4)OCO5)c(=O)[nH]c3c2)CC1	.	0	-3	12	-2	6
Cc1cccn2c(=O)c3cc(C(=O)NCc4ccco4)c(=N)n(CCc4ccccc4)c3nc12	38	-14	17	33*	.	37
O=C(Cn1ccc2ccccc2c1=O)NCCC(=O)N1CCN(c2ccccc2)CC1	.	-4	-1	6	3	5
O=[N+]([O-])c1cccnc1Sc1ccc(F)cc1	.	3	-10	2	-1	0
CCn1c(=S)sc2c(=O)n(CC(=O)Nc3cccc(OC)c3)c(C)nc21	.	1	-6	1	0	-4
Nc1c(S(=O)(=O)c2ccccc2)c2nc3ccccc3nc2n1CCN1CCOCC1	14	-3	-8	11	-4	17
CCOc1ccccc1-n1c(SCC(=O)N2CCOCC2)nc2ccccc2c1=O	.	-6	-3	2	-2	-1
CC1(C(=O)NCC(F)(F)F)CCN1C(=O)Cc1ccc(-c2ccccc2)cc1 (centres undefined)	.	-2	.	.	.	.
O=C(NCCCO)Nc1ccc2nc(-c3ccco3)c(-c3ccco3)nc2c1	67*	.	54*	120*	.	158*
O=C(CN1CCN(Cc2cccc(C(F)(F)F)c2)CC1)NCC(=O)Nc1ccc(F)c(F)c1F	.	8	.	.	.	.
Cn1cc(Cl)c(C(=O)Nc2nc3ccc([N+](=O)[O-])cc3s2)n1	67*	-2	1	4	1	7
CN1C(=O)/C(=C/c2cn(CC(=O)N3CCCCC3)c3ccccc23)c2ccccc21	-12	.	6	-2	-27*	-10
CC1CCc2nn(CC(=O)NCCN3CCCCC3C)cc2C1 (centres undefined)	5	4	5	17	-35*	18
